Records with an inconclusive call do not appear. Calls of active or inactive are those of the source. The call rests on the fitted dose curve; in most records, active means well fitted inhibition curve with a large enough effect; inconclusive means small, poorly fitted or top-dose-only effect; inactive means no such curve, though single readings can be large or run the other way.
Experiment: BET inhibitor-based combinations targeting novel dependencies in MECOM-rearranged (r) AML: HNT-34 cell line (AID 2202234); further: nearly all actives have a fitted effect of over 35% in size;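 on viability (% of control): plate controls were vehicle wells for no effect and cell-free wells for full effect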
Details: HNT-34 AML viability, CellTiter-Glo luminescence, 48 h; series mostly up to 46 µM; viability (% of control): at the top concentration
How it was run: (§1)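 Each compound is tested in an 11-point concentration series against 500 seeded cells/well for 48 hr. The luminescent viability signal is normalized to DMSO and blank wells, then reduced to AUC and a cell-line-centred Z-AUC.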
With `C[C@@H]1Cc2c([nH]c3ccccc23)[C@@H](c2c(F)cc(/C=C/C(=O)O)cc2F)N1CC(C)(C)F` the “viability (% of control)” value was 90.3% (inactive). In the case of `COC1(c2sc3c(N4CCOCC4)nc(-c4cnc(N)nc4)nc3c2C)COC1`, the Potency is reported as 0.468 µM (active). With `Nc1nc2c(c(=O)[nH]1)N1CN(c3ccc(C(=O)N[C@@H](CCC(=O)O)C(=O)O)cc3)CC1CN2` (stereo partly specified) the Potency was 9.34 µM (active). For `CCCS(=O)(=O)c1nc(NC2CC2)cc(-c2ccc3c(ccn3C3CC(C)(C)NC(C)(C)C3)c2)n1`, the Potency was 3.12 µM (active). In the case of `CCNC(=O)Nc1ccc(-c2nc3c(c(N4CCOC[C@@H]4C)n2)CCN(C2COC2)C3)cc1`, the Potency is reported as 1.05 µM (active). With `COc1cc(N2CCN(C)CC2)ccc1Nc1ncc2c(n1)N(C)c1ccccc1C(=O)N2` the Potency was 26.3 µM (active). In the case of `Cc1cnc(NC(=O)Nc2cc(Br)c(C)cc2OC[C@@H]2CNCCO2)cn1`, the Potency is reported as 9.34 µM (active). In the case of `O=C(O)c1cccnc1`, the “viability (% of control)” value is reported as 97.7% [at 92.2 µM] (inactive). In the case of `Nc1n[n+]([O-])c2ccccc2[n+]1[O-]`, the Potency is reported as 16.6 µM (active).

Experiment: BET inhibitor-based combinations targeting novel dependencies in MECOM-rearranged (r) AML: UCSD-AML1 cell line (AID 2202235); further: nearly all actives have a fitted effect of over 40% in size;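 on viability (% of control): plate controls were DMSO vehicle wells for no effect and blank wells for full effect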
Details: UCSD-AML1 AML cells viability, CellTiter-Glo, 48 h; series mostly up to 46 µM; viability (% of control): at the top concentration
How it was run: as §1
In the case of `Clc1ccc(-c2nc3sccn3c2/C=N/OCc2ccc(Cl)c(Cl)c2)cc1`, the “viability (% of control)” value is reported as 101% (inactive). In the case of `CCCN(CCC)C(=O)C1=Cc2ccc(-c3ccc(C(=O)N4CCCC4)cc3)cc2N=C(N)C1`, the “viability (% of control)” value is reported as 111% (inactive). With `CC(C)(O)C1CCC(Nc2ccc3ncc(-c4cccc(C(F)(F)F)c4)n3n2)CC1` (stereo unspecified) the Potency was 6.61 µM (active). With `COc1ccc2[nH]c3c(c2c1)CCN[C@]31CS[C@@H]2c3c(OC(C)=O)c(C)c4c(c3[C@H](COC1=O)N1[C@@H]2[C@H]2c3c(cc(C)c(OC)c3O)C[C@@H]([C@@H]1O)N2C)OCO4` the Potency was 0.0038 µM (active). In the case of `COC(=O)Nc1nc2ccc(C(=O)c3ccccc3)cc2[nH]1`, the Potency is reported as 0.296 µM (active). With `COc1cc(C(N)=O)ccc1NC(=O)[C@@H]1N[C@@H](CC(C)(C)C)[C@@]2(C(=O)Nc3cc(Cl)ccc32)[C@H]1c1cccc(Cl)c1F` the Potency was 0.209 µM (active). In the case of `CC/C(=C(/c1ccc(O)cc1)c1ccc(OCCNC)cc1)c1ccccc1`, the Potency is reported as 9.34 µM (active). With `CC(C)(C)C[C@H]1N[C@@H](C(=O)NC2CCC(O)CC2)[C@H](c2cccc(Cl)c2F)[C@@]12C(=O)Nc1cc(Cl)ccc12` (stereo partly specified) the Potency was 1.66 µM (active). In the case of `Cc1cc2cc(Oc3ccnc(Nc4cccc(CS(=O)(=O)NCCN(C)C)c4)n3)ccc2[nH]1`, the Potency is reported as 16.6 µM (active). In the case of `C[C@@H](O)[C@@H]1NC(=O)[C@H](CCCCN)NC(=O)[C@@H](Cc2c[nH]c3ccccc23)NC(=O)[C@H](Cc2ccccc2)NC(=O)[C@@H](NC(=O)[C@H](N)Cc2ccccc2)CSSC[C@@H](C(=O)N[C@H](CO)[C@@H](C)O)NC1=O`, the “viability (% of control)” value is reported as 98.5% [at 15.6 µM] (inactive). For `CC1(C)CCC2(CC1)N[C@@H](C(=O)N[C@@H]1CC[C@@H](C(N)=O)OC1)[C@H](c1ccnc(Cl)c1F)[C@]21C(=O)Nc2cc(Cl)ccc21`, the Potency was 0.201 µM (active). For `CN1C(=O)[C@@H](NC(=O)c2n[nH]c(Cc3ccccc3)n2)COc2ccccc21`, the “viability (% of control)” value was 103% (inactive). For `CC(C)(O)CC[C@@H](O)[C@](C)(O)[C@H]1CC[C@@]2(O)C3=CC(=O)[C@@H]4C[C@@H](O)[C@@H](O)C[C@]4(C)[C@H]3CC[C@]12C`, the “viability (% of control)” value was 102% (inactive). In the case of `N#Cc1ccc(-c2c(-c3ncn[nH]3)sc(N3CCOCC3)c2C#N)c(F)c1`, the Potency is reported as 1.32 µM (active). For `CC(C)C[C@H](NC(=O)c1cc2ccccc2s1)C(=O)N1CCN(C(=O)[C@H](CO)NS(=O)(=O)c2ccc(Cl)cc2Cl)CC1`, the “viability (% of control)” value was 112% (inactive). For `CNc1nc(-c2ccc3c(N)n[nH]c3c2)cc(N2C[C@@H](C(=O)NC3CCCCC3)CC[C@H]2C)n1`, the Potency was 0.742 µM (active). In the case of `OC1CCC(Oc2cccc3cnc(Nc4ccc5nc[nH]c5c4)nc23)CC1` (stereo unspecified), the Potency is reported as 0.934 µM (active). In the case of `Cc1cc(C)c(CNC(=O)c2cc(-c3ccc(N4CCN(C)CC4)nc3)cc3c2c(C)cn3C(C)C)c(=O)[nH]1`, the “viability (% of control)” value is reported as 113% (inactive). In the case of `N#Cc1c(N)nc(N)nc1N[C@H](c1nc2c(F)ccc(Cl)c2c(=O)n1-c1cccnc1)C1CC1`, the Potency is reported as 5.9 µM (active). In the case of `Cc1ccc(-c2nn(C(C)(C)CNC(=O)c3ccncc3)c3ncnc(N)c23)cc1`, the Potency is reported as 7.42 µM (active). For `CC(C)Oc1ccc(-c2nn([C@@H](C)c3oc4ccc(F)cc4c(=O)c3-c3cccc(F)c3)c3ncnc(N)c23)cc1F`, the “viability (% of control)” value was 113% (inactive). In the case of `Cc1c(-c2c(-c3ccc(F)o3)sc3ncnc(O[C@@H](Cc4ccccc4OCc4ccnn4CC(F)(F)F)C(=O)O)c23)ccc(OCCN2CCN(C)CC2)c1Cl`, the Potency is reported as 1.32 µM (active).
Potency means the concentration at half of the fitted maximal effect.
